Data reported in PubChem BioAssay (Tox21).
Inconclusive results are not listed. A call without a number means that no potency is given here. Active and inactive are the calls of the source. Unless noted, the call rests on the fitted dose curve; in most records, active means well fitted curve in the direction sought with a large enough effect in the repeat runs; inconclusive means weak or mixed curves; inactive means no such curve, though single readings can be large; an effect the other way counts as inactive or inconclusive.

Experiments:
[1] = qHTS assay to identify small molecule agonists of the RXR signaling pathway - cell viability counter screen (AID 1159529); further: nearly all actives have a fitted effect of over 50% in size; further: potency means the concentration at half of the fitted maximal effect
In short: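 Luminescence from CellTiter-Glo (30 min, RT) measured viability in the same wells as the beta-lactamase reporter readout. Cells: GeneBLAzer RXR-alpha HEK 293T, 2% charcoal-stripped FBS. Compound exposure 16 hr, 37 C.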

[2] = qHTS assay to identify small molecule antagonists of the retinoid acid receptor (RAR) signaling pathway - cell viability counter screen (AID 1159551); further: nearly all actives have a fitted effect of over 35% in size; further: potency means the concentration at half of the fitted maximal effect
In short: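 Cytotoxicity counter screen: ATP content quantified by CellTiter-Glo luminescence in C3RL4 cells treated 6 hr at 37 C with compound and retinol (1 uM final). Cells plated at 1,000/well and cultured overnight before dosing.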

[3] = qHTS assay to identify small molecule antagonists of the retinoic acid receptor (RAR) signaling pathway (AID 1159552; further: nearly all actives have a fitted effect of over 50% in size; further: potency means the concentration at half of the fitted maximal effect)
In short: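 Luminescence from a RARE luciferase reporter in C3RL4 cells served as read-out. Cells received compounds together with 1 uM final retinol and incubated 6 hr at 37 C before detection reagent was added for 30 min at room temperature.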

[4] = qHTS assay to identify small molecule antagonists of the estrogen related receptor (ERR) signaling pathway from Tox21 library - cell viability counter screen (AID 1224834); further: nearly all actives have a fitted effect of over 30% in size; further: potency means the concentration at half of the fitted maximal effect
In short: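 CellTiter-Fluor fluorescence, read after 30 min at 37 C, measures viability of ERR cells. Cells plated at 2,000/well and incubated 6 h before pin-tool compound addition, then exposed 17.5 hours at 37 C.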

[5] = target: Luciferin 4-monooxygenase (Photinus pyralis) (UniProt P08659); assay: qHTS assay to identify small molecule inhibitors of firefly luciferase (AID 1224835); further: nearly all actives have a fitted effect of over 25% in size; further: potency means the concentration at half of the fitted maximal effect
Chain of Luciferin 4-monooxygenase (Photinus pyralis) (P08659 whole entry, looked up): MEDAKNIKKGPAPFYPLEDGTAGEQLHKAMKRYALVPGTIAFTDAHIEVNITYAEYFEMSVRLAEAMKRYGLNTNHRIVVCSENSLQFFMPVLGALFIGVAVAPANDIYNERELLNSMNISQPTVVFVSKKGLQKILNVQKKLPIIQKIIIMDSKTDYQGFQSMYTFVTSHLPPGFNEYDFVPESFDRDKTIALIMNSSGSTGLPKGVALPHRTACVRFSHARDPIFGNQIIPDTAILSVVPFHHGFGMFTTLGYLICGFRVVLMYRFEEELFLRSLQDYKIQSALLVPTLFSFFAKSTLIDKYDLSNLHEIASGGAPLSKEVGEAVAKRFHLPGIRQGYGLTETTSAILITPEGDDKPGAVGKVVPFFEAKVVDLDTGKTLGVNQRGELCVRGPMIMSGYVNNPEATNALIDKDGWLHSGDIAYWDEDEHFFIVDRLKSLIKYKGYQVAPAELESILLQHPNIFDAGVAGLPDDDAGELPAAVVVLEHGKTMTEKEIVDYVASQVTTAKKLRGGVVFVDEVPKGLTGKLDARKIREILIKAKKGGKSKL
In short: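 Biochemical qHTS: compounds run as interplate titrations against purified firefly enzyme, with D-luciferin and ATP each at its KM concentration. Light output recorded by CCD imaging.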

[6] = qHTS assay to identify small molecule antagonists of the estrogen related receptor signaling pathway with the pleiotropic PPARgamma coactivator (PGC) from Tox21 10K library - cell viability counter screen (AID 1224840; active means well fitted cell-killing curve with a large enough effect in the repeat runs, not every such curve was filed as active; further: nearly all actives have a fitted effect of over 40% in size; further: potency means the concentration at half of the fitted maximal effect)
In short: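 Counter-screen for cytotoxicity: after 17.5 h compound exposure at 37 C, CellTiter-Fluor reagent added to PGC/ERR cells for 30 min and fluorescence read. Cells were seeded at 2,000 per well 6 h before dosing.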

[7] = qHTS assay to identify small molecule antagonists of the estrogen related receptor signaling pathway with the pleiotropic PPARgamma coactivator (PGC) from Tox21 10K library (AID 1224841; call rule not given here; further: actives are mostly falling curves and most rising ones were filed inactive; nearly all actives have a fitted effect of over 50% in size; further: potency means the concentration at half of the fitted maximal effect)
In short: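 Luminescence (One-Glo, 30 min at room temperature) after 18 h compound treatment at 37 C of PGC/ERR reporter cells plated at 2,000 cells/well and settled 6 h beforehand.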

[8] = qHTS assay to identify small molecule agonists of the estrogen related receptor signaling pathway with the pleiotropic PPARgamma coactivator (PGC) from Tox21 10K library (AID 1224842); further: nearly all actives have a fitted effect of over 15% in size
In short: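 PGC/ERR reporter cell line, 2,000 cells per well, incubated 6 h at 37 C before 23 nL compound in DMSO was added. After 18 h at 37 C, One-Glo luminescence read following 30 min at room temperature.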

[9] = target: Thyrotropin receptor (Homo sapiens) (UniProt P16473); assay: qHTS assay to identify small molecule agonists of the thyroid stimulating hormone receptor (TSHR) signaling pathway (AID 1224843; calls by dose curve; further: nearly all actives have a fitted effect of over 45% in size; further: potency means the concentration at half of the fitted maximal effect)
Chain of Thyrotropin receptor (Homo sapiens) (P16473 whole entry, looked up): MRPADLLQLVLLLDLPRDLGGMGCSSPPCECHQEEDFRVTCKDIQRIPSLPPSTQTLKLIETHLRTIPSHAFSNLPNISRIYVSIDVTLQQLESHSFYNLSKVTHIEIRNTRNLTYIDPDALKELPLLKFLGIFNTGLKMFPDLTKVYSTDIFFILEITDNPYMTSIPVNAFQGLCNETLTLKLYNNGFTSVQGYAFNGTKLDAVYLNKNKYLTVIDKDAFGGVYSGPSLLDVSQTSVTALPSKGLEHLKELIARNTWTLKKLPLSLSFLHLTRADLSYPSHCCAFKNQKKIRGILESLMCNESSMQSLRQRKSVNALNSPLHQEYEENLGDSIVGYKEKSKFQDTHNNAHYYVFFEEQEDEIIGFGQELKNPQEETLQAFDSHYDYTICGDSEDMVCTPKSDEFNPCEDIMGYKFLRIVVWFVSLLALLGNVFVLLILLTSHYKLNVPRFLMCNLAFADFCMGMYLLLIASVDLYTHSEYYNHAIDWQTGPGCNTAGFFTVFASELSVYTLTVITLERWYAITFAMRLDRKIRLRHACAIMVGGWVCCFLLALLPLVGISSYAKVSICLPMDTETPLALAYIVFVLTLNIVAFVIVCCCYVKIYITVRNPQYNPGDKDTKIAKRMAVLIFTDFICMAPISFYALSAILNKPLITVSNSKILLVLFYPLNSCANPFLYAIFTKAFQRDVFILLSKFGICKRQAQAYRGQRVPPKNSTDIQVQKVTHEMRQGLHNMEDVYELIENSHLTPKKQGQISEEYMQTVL
In short: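 HEK293/TSHR, 800 cells/well; cpd 30 min RT; add cAMP-d2 + anti-cAMP-cryptate, 1 h RT; fluorescence read on plate reader. 15-pt titration, n=3.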

[10] = qHTS assay to identify small molecule agonists of the constitutive androstane receptor (CAR) signaling pathway - cell viability counter screen (AID 1224836); further: nearly all actives have a fitted effect of over 45% in size; further: potency means the concentration at half of the fitted maximal effect
In short: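 Viability read-out: CellTiter-Fluor fluorescence after 23 h compound exposure at 37 C/5% CO2 in double-stable HepG2-CYP2B6-hCAR cells, with PK11195 present at 0.75 uM final; compounds tested in 15-point titration.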

[11] = qHTS assay to identify small molecule antagonists of the constitutive androstane receptor (CAR) signaling pathway - cell viability counter screen (AID 1224837); further: nearly all actives have a fitted effect of over 45% in size; further: potency means the concentration at half of the fitted maximal effect
In short: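 Cytotoxicity counter-screen: CellTiter-Fluor fluorescence after 23 h compound exposure (15-point qHTS) in double-stable HepG2-CYP2B6-hCAR cells, with 50 nM CITCO added.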

[12] = target: Nuclear receptor subfamily 1 group I member 3 (Homo sapiens) (UniProt Q14994); assay: qHTS assay to identify small molecule antagonists of the constitutive androstane receptor (CAR) signaling pathway (AID 1224838);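 further: HepG2 cells stably expressing hCAR with CYP2B6 luciferase reporter stimulated by CITCO; nearly all actives have a fitted effect of over 40% in size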; further: potency means the concentration at half of the fitted maximal effect
Chain of Nuclear receptor subfamily 1 group I member 3 (Homo sapiens) (Q14994 whole entry, looked up): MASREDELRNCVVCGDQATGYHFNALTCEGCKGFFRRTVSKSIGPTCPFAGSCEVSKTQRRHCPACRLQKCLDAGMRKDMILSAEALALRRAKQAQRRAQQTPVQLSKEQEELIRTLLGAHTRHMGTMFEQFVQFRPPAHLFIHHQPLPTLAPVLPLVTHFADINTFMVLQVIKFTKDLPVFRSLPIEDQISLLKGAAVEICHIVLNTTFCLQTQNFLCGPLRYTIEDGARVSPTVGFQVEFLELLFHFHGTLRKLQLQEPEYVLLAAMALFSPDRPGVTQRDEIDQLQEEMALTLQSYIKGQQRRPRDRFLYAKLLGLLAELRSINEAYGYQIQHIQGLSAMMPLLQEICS
In short: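 Antagonism measured as luciferase signal (ONE-Glo, 30 min, room temperature) in CAR-stimulated cells: HepG2-CYP2B6-hCAR double-stable line exposed 24 hr at 37 C to compound in a 15-point series plus 50 nM CITCO.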

[13] = target: Nuclear receptor subfamily 1 group I member 3 (Homo sapiens) (UniProt Q14994); assay: qHTS assay to identify small molecule agonists of the constitutive androstane receptor (CAR) signaling pathway (AID 1224839); further: nearly all actives have a fitted effect of over 15% in size; further: potency means the concentration at half of the fitted maximal effect
In short: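 Luminescence read-out (ONE-Glo, 30 min, room temperature) from double-stable HepG2-CYP2B6-hCAR cells exposed 24 h to 15-point compound series in presence of 0.75 uM PK11195 final.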

[14] = qHTS assay to identify small molecule agonists of the retinoic acid receptor (RAR) signaling pathway (AID 1159553); further: potency means the concentration at half of the fitted maximal effect
In short: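 Luminescence was measured 30 min after luciferase reagent addition at room temperature. Before that, C3RL4 reporter cells (1,000 per well, plated overnight) were treated with compound for 6 hr at 37 C and 5% CO2.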

[15] = qHTS assay to identify small molecule antagonists of the estrogen related receptor (ERR) signaling pathway - cell viability counter screen (AID 1224818);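 further: series mostly up to about 46 µM; viability measured after 17.5 h of compound exposure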
In short: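 Cytotoxicity counter screen: fluorescence from CellTiter-Fluor, added after 17.5 h compound exposure at 37 C and read 30 min later. ERR cell line seeded at 2,000 cells/well, preincubated 6 h before dosing.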

[16] = qHTS assay to identify small molecule agonists of the estrogen related receptor (ERR) signaling pathway (AID 1224820)
In short: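 Luminescence readout (One-Glo, 30 min RT) from NTP-supplied ERR cell line exposed to compounds for 18 h at 37 C. Cells seeded 2,000 per well and pre-incubated 6 h before pin-tool compound transfer.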

[17] = tested on: estrogen-related receptor alpha (ERRalpha) with PGC-1alpha coactivator, human; assay: qHTS assay to identify small molecule antagonists of the estrogen related receptor signaling pathway with the pleiotropic PPARgamma coactivator (PGC) (AID 1224821; calls by dose curve;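 further: series mostly up to about 46 µM; lower luminescence signal means antagonism of PGC/ERR signalling; nearly all actives have a fitted effect of over 50% in size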)
In short: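 PGC/ERR reporter cells; 6 h pre-incubation 37 C/5% CO2; pin-tool compound in DMSO, 18 h 37 C; One-Glo added, 30 min RT; luminescence read. qHTS antagonist mode.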

[18] = qHTS assay to identify small molecule antagonists of the estrogen related receptor signaling pathway with the pleiotropic PPARgamma coactivator (PGC) cell viability counter screen (AID 1224822; further: series mostly up to about 46 µM)
In short: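 Viability counter-screen read by fluorescence intensity after 30 min with CellTiter-Fluor at 37 C; PGC/ERR reporter cells were exposed to compounds for 17.5 h at 37 C following a 6 h preincubation.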

[19] = qHTS assay to identify small molecule agonists of the estrogen related receptor signaling pathway with the pleiotropic PPARgamma coactivator (PGC) (AID 1224823)
In short: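 Luminescence readout (One-Glo, 30 min RT) from PGC/ERR cell line treated 18 h at 37 C with pin-tool-delivered DMSO compound solutions; cells plated 6 h before dosing. Quantitative HTS format.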

[20] = qHTS assay to identify small molecule antagonists of the estrogen related receptor (ERR) signaling pathway (AID 1224819; further: nearly all actives have a fitted effect of over 50% in size; further: potency means the concentration at half of the fitted maximal effect)
In short: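 LOPAC library screened for antagonism as reduced One-Glo luminescence in ERR reporter cells (2,000/well). Compounds were added after 6 h pre-incubation and left 18 h at 37C; reading followed a 30 min room-temperature reagent step.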

SMILES	Potency [1]	Potency [2]	Potency [3]	Potency [4]	Potency [5]	Potency [6]	Potency [7]	Potency [8]	Potency [9]	Potency [10]	Potency [11]	Potency [12]	Potency [13]	Potency [14]	Potency [15]	outcome [16]	Potency [17]	Potency [18]	outcome [19]	Potency [20]
CCCCCCCCCCCCc1ccc(O)cc1	13.8 µM (active)	61.1 µM (active)	48.6 µM (active)	54.5 µM (active)	inactive	48.6 µM (active)	54.5 µM (active)	inactive	27.3 µM (active)	–	–	–	–	–	–	–	–	–	–	–
O=c1cccccc1O	inactive	inactive	inactive	–	inactive	inactive	–	–	inactive	inactive	inactive	inactive	inactive	–	–	–	–	–	–	–
CCCCCOC(=O)CCCC	inactive	inactive	–	inactive	inactive	inactive	–	–	inactive	inactive	inactive	–	–	inactive	–	–	–	–	–	–
Cc1cccc(S(=O)(=O)O)c1C	inactive	inactive	–	inactive	inactive	inactive	–	–	inactive	inactive	inactive	inactive	–	inactive	–	–	–	–	–	–
O=C1c2ccccc2Cc2ccccc21	inactive	inactive	inactive	–	inactive	inactive	inactive	–	inactive	inactive	inactive	inactive	21.8 µM (active)	–	–	–	–	–	–	–
CN(C)[C@@H]1C(=O)C(C(N)=O)=C(O)[C@@]2(O)C(=O)C3=C(O)c4c(O)ccc(Cl)c4[C@@H](O)[C@H]3C[C@@H]12	inactive	inactive	–	inactive	inactive	inactive	–	inactive	inactive	inactive	inactive	–	–	inactive	inactive	inactive	inactive	inactive	inactive	–
OCCN(CCO)c1nc(N2CCCCC2)c2nc(N(CCO)CCO)nc(N3CCCCC3)c2n1	inactive	inactive	–	–	inactive	–	21.1 µM (active)	inactive	–	–	–	inactive	inactive	inactive	–	inactive	–	–	inactive	11.9 µM (active)
CCCCCCCCCCCCCCCCCC[N+](C)(C)Cc1ccccc1	4.95 µM (active)	61.7 µM (active)	24.6 µM (active)	49 µM (active)	–	55 µM (active)	30.9 µM (active)	inactive	55 µM (active)	55 µM (active)	55 µM (active)	–	inactive	–	–	–	–	–	–	–
Nc1ccccc1O	inactive	inactive	inactive	60.3 µM (active)	inactive	–	–	inactive	inactive	–	–	inactive	24 µM (active)	–	–	–	–	–	–	–
CC(C)(C)C(=O)OCOC(=O)[C@@H]1N2C(=O)[C@@H](NC(=O)[C@H](N)c3ccccc3)[C@H]2SC1(C)C	inactive	inactive	–	inactive	inactive	inactive	inactive	inactive	inactive	inactive	inactive	inactive	inactive	inactive	–	–	–	–	–	–
COc1cc(/C=C/C(=O)O[C@H]2CC[C@]34C[C@]35CC[C@]3(C)[C@@H]([C@H](C)CCC=C(C)C)CC[C@@]3(C)[C@@H]5CC[C@H]4C2(C)C)ccc1O	inactive	inactive	–	inactive	inactive	inactive	inactive	inactive	–	inactive	inactive	–	inactive	inactive	–	–	–	–	–	–
S=c1[nH]c2ccccc2s1	inactive	inactive	–	–	39.9 µM (active)	–	6.11 µM (active)	inactive	–	inactive	inactive	inactive	54.5 µM (active)	8.63 µM (active)	inactive	inactive	–	–	inactive	inactive
COc1cc(-c2ccc(N=C=O)c(OC)c2)ccc1N=C=O	inactive	inactive	–	inactive	inactive	inactive	inactive	inactive	–	inactive	inactive	inactive	inactive	inactive	–	–	–	–	–	–
C[C@@H](NCCCc1cccc(C(F)(F)F)c1)c1cccc2ccccc12	16.9 µM (active)	33.5 µM (active)	29.8 µM (active)	29.8 µM (active)	inactive	–	inactive	inactive	inactive	–	–	–	inactive	–	–	–	–	–	–	–
NC(=O)CC[C@@H]1NC(=O)[C@H](Cc2ccccc2)NC(=O)[C@H](Cc2ccc(O)cc2)NC(=O)CCSSC[C@@H](C(=O)N2CCC[C@H]2C(=O)N[C@@H](CCCN=C(N)N)C(=O)NCC(N)=O)NC(=O)[C@H](CC(N)=O)NC1=O	inactive	inactive	–	inactive	inactive	inactive	–	–	inactive	inactive	inactive	inactive	–	inactive	–	–	–	–	–	–
CN(C/C=C/C#CC(C)(C)C)Cc1cccc2ccccc12	7.56 µM (active)	inactive	–	inactive	inactive	inactive	–	–	inactive	inactive	inactive	inactive	–	inactive	–	–	–	–	–	–
CC[C@@]1(O)C(=O)OCc2c1cc1n(c2=O)Cc2c-1nc1ccccc1c2/C=N/OC(C)(C)C	0.848 µM (active)	inactive	0.119 µM (active)	–	inactive	inactive	4.73 µM (active)	inactive	inactive	–	–	37.6 nM (active)	inactive	–	–	–	–	–	–	–
